Data from ChEMBL document CHEMBL1961873, “Compounds: GSK PKIS; Assays: Nanosyn kinase panel” (2012).

Legend:
[1] = system: Tyrosine-protein kinase ABL1 (Homo sapiens), P00519 [T315I]; settings: at 1 µM
[2] = system: Tyrosine-protein kinase ABL1 (Homo sapiens), P00519 [Y253F]; settings: at 0.1 µM
[3] = system: Tyrosine-protein kinase ABL1 (Homo sapiens), P00519 [Y253F]; settings: at 1 µM
[4] = target: Tyrosine-protein kinase ABL1 (Homo sapiens) (UniProt P00519); settings: at 0.1 µM
[5] = target: Tyrosine-protein kinase ABL1 (Homo sapiens) (UniProt P00519); settings: at 1 µM
[6] = target: ALK tyrosine kinase receptor (Homo sapiens) (UniProt Q9UM73); settings: at 0.1 µM
[7] = target: ALK tyrosine kinase receptor (Homo sapiens) (UniProt Q9UM73); settings: at 1 µM
[8] = target: Tyrosine-protein kinase ABL2 (Homo sapiens) (UniProt P42684); settings: at 0.1 µM
[9] = target: Tyrosine-protein kinase ABL2 (Homo sapiens) (UniProt P42684); settings: at 1 µM
[10] = target: Tyrosine-protein kinase receptor UFO (Homo sapiens) (UniProt P30530); settings: at 0.1 µM;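 further: values are mean percent inhibition of AXL from the GSK PKIS screen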
Chain of Tyrosine-protein kinase receptor UFO (Homo sapiens) (P30530 whole entry): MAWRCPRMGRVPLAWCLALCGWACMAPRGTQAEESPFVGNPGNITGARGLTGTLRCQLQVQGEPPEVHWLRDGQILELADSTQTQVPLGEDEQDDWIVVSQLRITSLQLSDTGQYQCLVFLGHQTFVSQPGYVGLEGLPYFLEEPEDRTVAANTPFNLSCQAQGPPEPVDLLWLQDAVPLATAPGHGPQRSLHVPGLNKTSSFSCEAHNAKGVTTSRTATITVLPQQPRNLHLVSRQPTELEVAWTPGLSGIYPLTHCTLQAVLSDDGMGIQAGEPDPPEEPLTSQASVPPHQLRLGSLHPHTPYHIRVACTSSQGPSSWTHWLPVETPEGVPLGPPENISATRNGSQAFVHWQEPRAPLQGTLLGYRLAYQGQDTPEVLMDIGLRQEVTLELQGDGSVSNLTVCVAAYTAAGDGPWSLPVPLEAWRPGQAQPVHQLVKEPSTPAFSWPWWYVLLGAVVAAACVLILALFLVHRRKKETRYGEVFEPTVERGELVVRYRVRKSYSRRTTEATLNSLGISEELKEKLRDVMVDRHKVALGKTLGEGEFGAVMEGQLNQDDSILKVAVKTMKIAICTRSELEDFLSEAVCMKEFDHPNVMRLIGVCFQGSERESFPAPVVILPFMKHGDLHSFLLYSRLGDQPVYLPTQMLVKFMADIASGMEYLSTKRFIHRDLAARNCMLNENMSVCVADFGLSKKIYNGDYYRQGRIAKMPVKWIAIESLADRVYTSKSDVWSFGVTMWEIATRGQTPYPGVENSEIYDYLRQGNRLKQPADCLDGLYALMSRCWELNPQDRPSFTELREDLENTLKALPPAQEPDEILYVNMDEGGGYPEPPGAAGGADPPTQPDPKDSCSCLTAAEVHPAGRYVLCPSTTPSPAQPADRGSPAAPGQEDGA

Chain of Tyrosine-protein kinase ABL2 (Homo sapiens) (P42684 whole entry): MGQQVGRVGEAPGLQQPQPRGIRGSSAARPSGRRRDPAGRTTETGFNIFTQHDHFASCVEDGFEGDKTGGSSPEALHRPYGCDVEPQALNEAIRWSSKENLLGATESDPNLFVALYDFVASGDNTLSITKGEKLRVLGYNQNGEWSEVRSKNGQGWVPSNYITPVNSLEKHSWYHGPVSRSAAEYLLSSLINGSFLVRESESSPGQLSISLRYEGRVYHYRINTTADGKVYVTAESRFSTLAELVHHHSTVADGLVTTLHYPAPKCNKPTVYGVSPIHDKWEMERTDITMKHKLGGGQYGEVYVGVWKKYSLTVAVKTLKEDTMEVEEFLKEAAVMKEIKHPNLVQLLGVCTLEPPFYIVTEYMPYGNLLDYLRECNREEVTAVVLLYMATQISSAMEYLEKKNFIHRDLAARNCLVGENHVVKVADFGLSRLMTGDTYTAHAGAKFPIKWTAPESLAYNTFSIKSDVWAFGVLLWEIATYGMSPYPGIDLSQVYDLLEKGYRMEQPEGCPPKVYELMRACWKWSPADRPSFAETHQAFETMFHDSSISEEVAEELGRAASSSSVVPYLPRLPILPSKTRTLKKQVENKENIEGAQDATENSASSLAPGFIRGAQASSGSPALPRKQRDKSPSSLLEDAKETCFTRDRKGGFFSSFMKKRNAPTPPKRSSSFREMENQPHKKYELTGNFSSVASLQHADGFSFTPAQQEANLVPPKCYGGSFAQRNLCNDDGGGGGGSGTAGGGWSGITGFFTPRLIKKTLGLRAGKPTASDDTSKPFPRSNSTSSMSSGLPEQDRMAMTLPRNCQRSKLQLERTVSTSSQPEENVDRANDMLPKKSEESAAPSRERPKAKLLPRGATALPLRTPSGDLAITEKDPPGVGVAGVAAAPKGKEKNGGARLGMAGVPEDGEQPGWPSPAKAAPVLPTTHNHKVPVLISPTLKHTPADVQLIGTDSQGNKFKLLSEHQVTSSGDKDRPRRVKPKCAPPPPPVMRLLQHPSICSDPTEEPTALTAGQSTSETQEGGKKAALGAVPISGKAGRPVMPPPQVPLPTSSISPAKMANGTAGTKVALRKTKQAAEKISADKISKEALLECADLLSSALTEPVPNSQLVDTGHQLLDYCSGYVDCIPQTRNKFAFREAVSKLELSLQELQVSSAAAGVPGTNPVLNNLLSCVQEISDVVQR
Chain of ALK tyrosine kinase receptor (Homo sapiens) (Q9UM73 19-1620 limits assumed): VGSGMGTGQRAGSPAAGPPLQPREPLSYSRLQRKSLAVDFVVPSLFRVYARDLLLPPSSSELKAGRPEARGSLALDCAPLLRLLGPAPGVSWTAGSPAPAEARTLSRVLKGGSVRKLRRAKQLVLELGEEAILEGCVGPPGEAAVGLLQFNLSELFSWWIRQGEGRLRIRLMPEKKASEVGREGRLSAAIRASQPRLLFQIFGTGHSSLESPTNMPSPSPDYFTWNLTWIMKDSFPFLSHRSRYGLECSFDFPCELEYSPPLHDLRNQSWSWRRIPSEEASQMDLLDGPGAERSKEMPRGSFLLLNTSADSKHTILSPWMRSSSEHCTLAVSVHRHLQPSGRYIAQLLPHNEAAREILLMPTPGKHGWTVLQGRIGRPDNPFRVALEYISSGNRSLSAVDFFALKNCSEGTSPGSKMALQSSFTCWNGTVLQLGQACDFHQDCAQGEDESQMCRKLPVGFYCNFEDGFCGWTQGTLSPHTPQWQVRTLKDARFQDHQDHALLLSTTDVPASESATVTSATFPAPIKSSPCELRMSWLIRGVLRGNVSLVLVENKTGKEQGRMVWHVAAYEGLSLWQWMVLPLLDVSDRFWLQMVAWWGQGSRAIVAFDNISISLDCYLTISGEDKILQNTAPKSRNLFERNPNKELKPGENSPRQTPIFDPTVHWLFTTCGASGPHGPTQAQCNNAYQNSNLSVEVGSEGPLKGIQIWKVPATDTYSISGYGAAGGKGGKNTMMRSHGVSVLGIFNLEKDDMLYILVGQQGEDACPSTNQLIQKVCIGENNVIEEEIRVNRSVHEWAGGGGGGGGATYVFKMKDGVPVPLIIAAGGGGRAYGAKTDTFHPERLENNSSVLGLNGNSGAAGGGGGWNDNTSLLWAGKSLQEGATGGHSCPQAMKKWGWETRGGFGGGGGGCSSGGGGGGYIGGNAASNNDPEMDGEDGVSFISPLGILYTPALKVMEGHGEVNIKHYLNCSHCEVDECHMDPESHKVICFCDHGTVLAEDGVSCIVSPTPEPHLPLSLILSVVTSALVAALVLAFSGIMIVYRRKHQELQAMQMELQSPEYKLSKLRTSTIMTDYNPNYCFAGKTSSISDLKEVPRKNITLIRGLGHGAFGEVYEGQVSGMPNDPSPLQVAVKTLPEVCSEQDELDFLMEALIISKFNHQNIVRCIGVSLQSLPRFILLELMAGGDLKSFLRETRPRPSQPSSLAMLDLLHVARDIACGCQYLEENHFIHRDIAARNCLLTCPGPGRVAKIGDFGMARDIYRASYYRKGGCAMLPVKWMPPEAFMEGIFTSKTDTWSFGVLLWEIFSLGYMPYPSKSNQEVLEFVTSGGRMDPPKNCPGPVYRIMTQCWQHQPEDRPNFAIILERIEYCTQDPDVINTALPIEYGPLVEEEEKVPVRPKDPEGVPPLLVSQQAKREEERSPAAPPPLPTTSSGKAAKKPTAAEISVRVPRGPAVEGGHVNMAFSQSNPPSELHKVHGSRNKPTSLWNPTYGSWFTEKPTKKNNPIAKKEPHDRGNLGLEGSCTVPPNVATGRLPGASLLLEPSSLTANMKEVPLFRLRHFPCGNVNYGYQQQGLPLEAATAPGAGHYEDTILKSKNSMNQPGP

Structure (SMILES) | inhibition [1] [%] | inhibition [2] [%] | inhibition [3] [%] | inhibition [4] [%] | inhibition [5] [%] | inhibition [6] [%] | inhibition [7] [%] | inhibition [8] [%] | inhibition [9] [%] | inhibition [10] [%]
NS(=O)(=O)c1ccc(Nc2cc(-c3ccc(O)c(F)c3)n[nH]2)cc1 | 22.8 | 2.85 | 35.6 | 0.38 | 34.8 | -2.35 | 8.38 | 0.56 | 16.9 | 1.86
COc1cc(Nc2ncc3c(C)nc(-c4cccc(Oc5ccccc5)c4)n3n2)cc(OC)c1OC | 3.35 | 4.25 | 2.77 | 2.33 | 3.84 | 1.5 | 12.7 | 2.57 | 0.57 | 0.02
Nc1nccc(-c2c(-c3ccc(F)cc3)ncn2C2CCC(O)CC2)n1 (centres undefined) | 42.7 | 1.83 | 24.4 | 1.2 | 36.8 | -2.24 | 2.88 | 0.37 | 30.3 | 2.47
N#Cc1ccc(Oc2nccc(-c3c(-c4ccc(F)cc4)ncn3C3CCNCC3)n2)cc1 | 5.17 | 2.11 | 5.93 | 3.72 | 5.42 | 3.58 | 5.33 | 1.9 | 6.94 | -5.46
NC(=O)c1cc(-c2ccc(F)cc2)cc(-c2ccncc2)c1N | 4.82 | 4.33 | 5.14 | 2.42 | 6.04 | 1.8 | 4.91 | 1.26 | 5.07 | -7.77
COc1cc2ncn(-c3cc(OCCc4ccccc4)c(C(N)=O)s3)c2cc1OC | 8.39 | 3.32 | 9.56 | 2.3 | 13.7 | 1.95 | 5.89 | 2.26 | 8.26 | -5.54
Fc1ccc(-c2c(-c3ccncc3)nc3n2CCS3)cc1 | 3.81 | 2.69 | 5.48 | -1.32 | 2.3 | -2.59 | -1.88 | -2.22 | 2.07 | -4.74
CS(=O)(=O)CCNCc1ccc(-c2ccc3ncnc(Nc4ccc(OCc5ccccc5)c(Br)c4)c3c2)o1 | 1.57 | 4.14 | 4.05 | 3.09 | 2.83 | -0.91 | 1.84 | 0.83 | 4.36 | -6.75
COc1cc(Nc2ncc(-c3ccccc3)o2)cc(OC)c1OC | 22.3 | 16.7 | 69.2 | 7.54 | 52.3 | -2.74 | -0.68 | 9.54 | 52.1 | -0.73
COc1ccc2ncn(-c3cc(O[C@H](C)c4ccccc4Cl)c(C(N)=O)s3)c2c1 | 3.67 | 2.13 | 4.15 | -0.74 | 0.5 | -1.6 | 0.59 | -1.99 | -0.05 | -9.61
CCS(=O)(=O)c1ccc(OC)c(Nc2ncc(-c3ccccc3Cl)o2)c1 | 11.7 | 5.95 | 33.3 | 2.99 | 29.3 | 0.79 | 5.19 | 4.89 | 24.5 | -0.86
Fc1ccc(-c2ncn(CCCN3CCOCC3)c2-c2ccncc2)cc1 | -0.98 | -0.87 | 0.03 | 1.14 | 0.89 | 1.45 | -0.45 | 1.71 | 5.07 | -0.1
COc1cc(Nc2ncc3c(C)nc(-c4cccc(C(F)(F)F)c4)n3n2)cc(OC)c1OC | 13.1 | 3.77 | 16.2 | 2.35 | 14.6 | 2.22 | 6.97 | 3.85 | 13.1 | -3.79
CCS(=O)(=O)c1ccc(OC)c(Nc2ncc(-c3cccc(-c4ccccc4F)c3)o2)c1 | 18 | 60.6 | 91.4 | 13.7 | 77.8 | 1.79 | 4.33 | 7.9 | 65.1 | 0.9
CN(C)CCCNc1nccc(-c2c(-c3ccc(F)cc3)nn3cc(C(F)(F)F)ccc23)n1 | 2.66 | 3.93 | 6.04 | 2.04 | 11.2 | -2.64 | -0.07 | 2.2 | 6.34 | -2.11
O=C1Nc2ccccc2/C1=C/Nc1ccc(-n2cncn2)cc1 | 17.2 | 3.13 | 13.1 | 1.87 | 13.5 | 1.97 | 11.8 | 3.58 | 7.69 | -6.88
Cc1ccc(C(=O)NC2CCC2)cc1-c1ccc(C(=O)NCC2CC2)cc1 | -1.77 | 2.23 | 0.38 | 3.73 | 5.96 | 2.79 | 3.48 | 3.15 | 0.48 | -4.44

Structure (SMILES) | inhibition [1] [%] | inhibition [2] [%] | inhibition [3] [%] | inhibition [4] [%] | inhibition [5] [%] | inhibition [6] [%] | inhibition [7] [%] | inhibition [8] [%] | inhibition [9] [%] | inhibition [10] [%]
CCN(CC)Cc1ccc(Nc2nccc(-c3cnn4ncccc34)n2)cc1 | 47.4 | 8.38 | 39.5 | 6.1 | 29.5 | 2.57 | 24.4 | 1.47 | 22.2 | -3.64
COc1ccc2cc(-c3c(-c4ccncc4)nc(-c4ccc(S(C)(=O)=O)cc4C)n3C)ccc2c1 | 42.6 | 4.62 | 18 | 2.92 | 13.5 | 2.91 | 6.27 | 2.97 | 11.7 | -5.68
NC(=O)Cc1ccccc1Oc1nccc(-c2c(-c3ccc(F)cc3)ncn2C2CCNCC2)n1 | -0.82 | 1.75 | 1.1 | 2.7 | 5.08 | 4.05 | 8.13 | 2.21 | 2.93 | -5.91
c1ccc(Oc2ccc(Nc3ncc(-c4ccccc4)o3)cc2)cc1 | 1.01 | 1.56 | 3.65 | 2.29 | 7.18 | 0.41 | 2.22 | 1.49 | 1.49 | -1.17
CCC(=O)Nc1ccc(C)c(-c2ccc(C(=O)NCC3CC3)cc2)c1 | 3.61 | 2.81 | 3.14 | 2.28 | 2.9 | 1.63 | 2.14 | 0.38 | 3.75 | -4.46
NC(=O)c1cc(-c2ccncc2)cc(-c2ccccc2)c1N | 3.04 | 8.23 | 40.8 | 7.61 | 40.2 | 3.8 | 5.19 | 6.19 | 54.2 | -7.51
COc1ccc2cc(-c3c(-c4ccncc4)nc(-c4ccc([S+](C)[O-])cc4C)n3C)ccc2c1 (centres undefined) | 54.5 | 1.98 | 16 | 2.56 | 15.7 | -0.66 | 2.15 | 5.58 | 12.1 | 1.01
CN(C)CCOc1ccc(-c2cc(-c3ccc4c(c3)CCC4=NO)c(-c3ccncc3)o2)cc1 | 19.4 | 2.44 | 22.1 | 2.01 | 20.3 | -1.95 | -0.08 | 2.43 | 18.6 | 1.32
O=C1Nc2ccc(I)cc2C1=Cc1cc(Br)c(O)c(Br)c1 | 2.95 | 1.68 | 5.83 | 5.59 | 6.33 | 3.04 | 4.7 | 4.07 | 6.48 | -5.83
NS(=O)(=O)c1ccc(N/N=C2\C(=O)Nc3ccc(C(=O)NCCCn4ccnc4)cc32)cc1 | 14.2 | 5.66 | 15.5 | 2.77 | 13.3 | 3.7 | 11.1 | 4.28 | 9.85 | -2.66
CCc1ccc(Oc2nccc(-c3c(-c4ccc(F)cc4)ncn3C3CCNCC3)n2)cc1 | 3.78 | 1.61 | 2.53 | 5.79 | 6.61 | 1.79 | 2.02 | 2.69 | 5.01 | -2.27
COc1cc2ncn(-c3cc(OCc4ccccc4C(F)(F)F)c(C(C)=O)s3)c2cc1OC | 4.77 | 3.33 | 4.29 | 5.34 | 10.7 | 2.65 | 3.72 | 6.5 | 10.4 | -3.01
Fc1ccc(-c2ncn(C3CCNCC3)c2-c2ccnc(Oc3ccc(F)c(F)c3)n2)cc1 | 1.7 | 1.79 | 2.98 | -1.26 | -1.29 | -1 | 1.5 | -1.34 | 0.3 | –
Fc1ccc(-c2nc3n(c2-c2ccncc2)CCS3)cc1 | 2.55 | 3.68 | 5.02 | -1.35 | 3.25 | -0.77 | 0.29 | 0.16 | 4.56 | -7.95
COc1cccc(/C=N/Nc2ncnc3c2cnn3-c2cccc(OC)c2)c1 | 10.4 | 11.1 | 49.7 | 6.38 | 27.4 | 1.22 | 2.63 | 2.78 | 15.2 | -6.24
COc1cc(C)c(N(C)C(=O)CN(C)C)cc1Nc1nc(Nc2cccc(F)c2C(N)=O)c2cc[nH]c2n1 | -0.05 | 2.02 | 1.33 | 0.32 | 0.22 | 22.4 | 69.9 | -2.32 | -3.83 | -0.45
COc1cc(N2CCN(C(C)C)CC2)ccc1Nc1nc(Nc2ccc(F)cc2C(=O)NC[C@@H](O)CO)c2cc[nH]c2n1 | 6.94 | 4.03 | 6.49 | -1.73 | 0.53 | 82.6 | 69.5 | -1.39 | 1.38 | -4.74
